We go through 25 compounds from PubChem BioAssay (Tox21).

Assay [1] in a line: qHTS assay to identify small molecule antagonists of the estrogen related receptor (ERR) signaling pathway from Tox21 library - cell viability counter screen (AID 1224834). Also: nearly all actives have a fitted effect of over 30% in size. Put shortly: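 Counter screen run in ERR cells (2,000 cells/well): cells pre-incubated 6 h, then treated with compounds for 17.5 h at 37 C. Fluorescence was read 30 min after CellTiter-Fluor addition.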
A general note: qHTS replaces the single test concentration by a dilution series.

Assay [2] is described as follows: qHTS assay to identify small molecule agonists of the constitutive androstane receptor (CAR) signaling pathway - cell viability counter screen (AID 1224836). Also: series mostly up to about 92 µM; nearly all actives have a fitted effect of over 45% in size. Put shortly:
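HepG2-CYP2B6-hCAR, 2500 cells/well, 4 h pre-incubation; cpd 15 conc + PK11195 0.75 uM final; 23 h, 37 C/5% CO2; CellTiter-Fluor, fluorescence.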

A short description of assay [3]: qHTS assay to identify small molecule antagonists of the constitutive androstane receptor (CAR) signaling pathway - cell viability counter screen (AID 1224837). Also: series mostly up to about 92 µM; nearly all actives have a fitted effect of over 45% in size. An outline of the steps:
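CITCO at 50 nM final was added alongside compounds (15 concentrations) to double-stable hCAR/CYP2B6-2.2kb HepG2 cells. Following 23 hr at 37 C, cell viability was quantified by CellTiter-Fluor fluorescence intensity.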

The nature of assay [4]: qHTS assay to identify small molecule antagonists of the estrogen related receptor signaling pathway with the pleiotropic PPARgamma coactivator (PGC) from Tox21 10K library - cell viability counter screen (AID 1224840; active = well fitted cell-killing curve with a large enough effect in the repeat runs, not every such curve was filed as active; also: nearly all actives have a fitted effect of over 40% in size). Put shortly: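 Readout: fluorescence intensity from CellTiter-Fluor after 30 min at 37 C/5% CO2. Preceded by 17.5 h treatment of PGC/ERR cells with DMSO-dissolved compounds, added 6 h post-seeding.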

A short description of assay [5]: qHTS assay to identify small molecule antagonists of the estrogen related receptor signaling pathway with the pleiotropic PPARgamma coactivator (PGC) from Tox21 10K library (AID 1224841; call rule not given here; also: actives are mostly falling curves and most rising ones were filed inactive; nearly all actives have a fitted effect of over 50% in size; also: potency is read from the fitted curve at half-maximal effect; as to activity, negative = inhibition: series mostly up to about 92 µM). An outline of the steps: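 One-Glo luminescence, measured after half an hour at room temperature, quantified reporter output of PGC/ERR cells. These had been plated at 2,000 per well, incubated 6 h, dosed with compounds in DMSO, then kept 18 h at 37 C.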

Assay [6] in a line: qHTS assay to identify small molecule agonists of the estrogen related receptor signaling pathway with the pleiotropic PPARgamma coactivator (PGC) from Tox21 10K library (AID 1224842). Also: nearly all actives have a fitted effect of over 15% in size. Also: potency is read from the fitted curve at half-maximal effect. An outline of the steps: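 PGC/ERR reporter cells (NTP line) were seeded 2,000 per well, rested 6 h at 37 C/5% CO2, then pin-dosed with compounds in DMSO for 18 h at 37 C; luciferase read by One-Glo luminescence after 30 min at room temperature.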

Assay [7] concerns the target Nuclear receptor subfamily 1 group I member 3 (Homo sapiens) (UniProt Q14994). Description: qHTS assay to identify small molecule antagonists of the constitutive androstane receptor (CAR) signaling pathway (AID 1224838). Also: nearly all actives have a fitted effect of over 40% in size. Also: potency is read from the fitted curve at half-maximal effect. Put shortly: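 Inhibition of CITCO-driven (50 nM final) CYP2B6 reporter expression is measured in HepG2 cells stably carrying hCAR. Fifteen compound concentrations are applied for 24 h at 37 C, followed by luciferase luminescence.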

Assay [8] shares this target. Put plainly: qHTS assay to identify small molecule agonists of the constitutive androstane receptor (CAR) signaling pathway (AID 1224839). Also: nearly all actives have a fitted effect of over 15% in size. Also: potency is read from the fitted curve at half-maximal effect. An outline of the steps: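 HepG2-CYP2B6-hCAR cells, 2500/well, 4 h pre-incubation; compounds 15 conc.; PK11195 0.75 uM final; 24 h, 37 C/5% CO2; ONE-Glo luciferase read.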
Assay [9] has as its target Luciferin 4-monooxygenase (Photinus pyralis) (UniProt P08659). Put plainly: qHTS assay to identify small molecule inhibitors of firefly luciferase (AID 1224835). Also: nearly all actives have a fitted effect of over 25% in size. Also: potency is read from the fitted curve at half-maximal effect. An outline of the steps:
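Quantitative HTS format; KM concentrations of both substrates. Purified P. pyralis FLuc activity quantified from luminescence images.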

Inconclusive results are not listed. Values without a mark were called inactive. Activity calls are given as the source filed them. Unless noted, calls follow the shape of the dose curve; as a rule, active = well fitted curve in the direction sought with a large enough effect in the repeat runs; inconclusive = weak or mixed curves; inactive = no such curve, though single readings can be large; an effect the other way counts as inactive or inconclusive.
% is scaled to controls: 0 for no effect and ±100 for the full control effect.

Sequence of Nuclear receptor subfamily 1 group I member 3 (Homo sapiens) (Q14994 whole entry, looked up): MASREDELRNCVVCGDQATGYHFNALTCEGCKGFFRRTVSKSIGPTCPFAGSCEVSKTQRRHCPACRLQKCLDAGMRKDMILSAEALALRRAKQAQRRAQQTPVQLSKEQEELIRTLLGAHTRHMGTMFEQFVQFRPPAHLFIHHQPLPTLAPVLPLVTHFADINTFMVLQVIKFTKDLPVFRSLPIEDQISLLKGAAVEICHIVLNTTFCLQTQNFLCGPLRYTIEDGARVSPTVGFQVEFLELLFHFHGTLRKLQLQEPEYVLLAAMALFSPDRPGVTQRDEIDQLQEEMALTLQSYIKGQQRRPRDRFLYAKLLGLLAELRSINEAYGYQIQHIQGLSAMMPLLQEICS
Sequence of Luciferin 4-monooxygenase (Photinus pyralis) (P08659 whole entry, looked up): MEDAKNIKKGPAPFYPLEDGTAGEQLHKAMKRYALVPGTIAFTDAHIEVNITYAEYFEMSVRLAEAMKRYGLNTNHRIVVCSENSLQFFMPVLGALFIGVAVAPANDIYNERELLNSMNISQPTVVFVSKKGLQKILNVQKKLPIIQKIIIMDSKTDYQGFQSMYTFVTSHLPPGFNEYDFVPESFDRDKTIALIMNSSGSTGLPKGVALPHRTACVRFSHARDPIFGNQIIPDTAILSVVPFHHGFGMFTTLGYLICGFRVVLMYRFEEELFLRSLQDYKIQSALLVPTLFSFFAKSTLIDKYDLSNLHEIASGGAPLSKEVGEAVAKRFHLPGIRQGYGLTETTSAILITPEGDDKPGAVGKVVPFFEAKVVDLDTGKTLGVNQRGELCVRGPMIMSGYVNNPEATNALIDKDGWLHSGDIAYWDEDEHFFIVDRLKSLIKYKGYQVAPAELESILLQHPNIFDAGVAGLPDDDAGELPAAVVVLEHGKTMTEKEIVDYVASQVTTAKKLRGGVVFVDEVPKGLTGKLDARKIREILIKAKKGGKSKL

As for `COc1nc(C)nc(N)n1`, the Potency entry in assay [1] is “inactive”. The outcome in [2], in assay [3] and in assay [4] was inactive.
`CNc1ncnc2nc[nH]c12`: the Potency entry in assay [1], in assay [5] and in assay [6] was “inactive” in each case. Also, the outcome in assay [2], in [3] and in assay [4] was inactive.
For the compound `CCn1cc(C(=O)O)c(=O)c2cc(F)c(N3CCN(C)CC3)cc21`, the viability change, negative = cytotoxic in [1] was 3.25% [at 19 µM]; in assay [2], 2.39% [at 19 µM]; in assay [4] it was 8.09% [at 19 µM]. Also, the activity change, negative = cytotoxicity in assay [3] is 2.92% [at 19 µM].
Consider `CCCCCC[C@@H](CCC)C(=O)O`, for which the Potency entry in assay [1], in assay [7], in [8], in assay [5] and in assay [6] was “inactive” in each case. The outcome in assay [2], in [3] and in assay [4] was inactive.
As to `C=C(C)[C@@H]1CCC2=CC(=O)C[C@@H](C)[C@]2(C)C1`, the Potency result in assay [1], in [5] and in [6] was “inactive” each time. The compound was called inactive in assay [2], in assay [3] and in [4].
As for `O=S(=O)(c1cccc2cnccc12)N1CCCNCC1`, the Potency entry in [1], in assay [8] and in assay [6] was “inactive” throughout. In addition, the Potency was 13.3 µM (active) in assay [7] and 23.7 µM (active) in assay [5]. The call in [4] was inactive.
For `Cc1ccc(N)cc1[N+](=O)[O-]`, the Potency entry in [9], in assay [7] and in [8] was “inactive” in each case. The compound was called inactive in assay [2], in assay [3] and in assay [4].
Regarding `CCn1c(=O)c2c(nc(/C=C/c3ccc(OC)c(OC)c3)n2C)n(CC)c1=O`, the Potency result in assay [9], in assay [7], in assay [8], in assay [5] and in [6] was “inactive” in each case. Moreover, the compound was called inactive in assay [2], in assay [3] and in assay [4].
Regarding `COc1ccc2cc(C=O)ccc2c1`, the Potency result in assay [1], in assay [7], in [8], in [5] and in assay [6] was “inactive” each time. The result in assay [2], in assay [3] and in assay [4] was inactive.
For the compound `C[N+](C)(C)CC[N+]1(C)Cc2c(Cl)c(Cl)c(Cl)c(Cl)c2C1`, in assay [1], the Potency entry was “inactive”. The compound was classed as inactive in assay [2], in assay [3] and in assay [4].
Consider `CO`, for which the Potency entry in assay [1], in [7], in assay [8], in [5] and in [6] was “inactive” in each case. Moreover, the compound was called inactive in assay [2], in assay [3] and in assay [4].
With `CC(C)c1cccc(O)c1`, the Potency result in assay [1], in assay [7], in assay [8], in assay [5] and in assay [6] was “inactive” throughout. Further, the outcome in [2], in [3] and in assay [4] was inactive.
In the case of `CNC(=O)c1c(I)c(NC(=O)CCCCC(=O)Nc2c(I)c(C(=O)O)c(I)c(C(=O)NC)c2I)c(I)c(C(=O)O)c1I`, the Potency result in assay [1], in assay [7], in assay [8], in [5] and in assay [6] was “inactive” throughout. Besides, the compound was classed as inactive in assay [2], in assay [3] and in assay [4].
For the compound `Oc1ccc2c(c1)OC[C@@H](N1CCC(O)(c3ccc(F)cc3)CC1)[C@H]2O`, the Potency result in assay [1], in [7] and in assay [5] was “inactive” throughout. Further, the compound was called inactive in assay [2], in [3] and in assay [4]. Besides, the Potency is 3.76 µM (active) in assay [8] and 4.73 µM (active) in [6].
As for `CCCCCCCCC=O`, the Potency result in assay [1], in [7], in [8], in assay [5] and in [6] was “inactive” each time. Further, the call in [2], in assay [3] and in assay [4] was inactive.
`CCCOCC(C)OCC(C)O` (centres undefined): the Potency entry in [1], in assay [5] and in assay [6] was “inactive” each time. Further, the result in assay [2], in [3] and in assay [4] was inactive.
In the case of `N#CC1(O)CCCCC1`, the Potency result in assay [9], in assay [7], in assay [8], in assay [5] and in [6] was “inactive” each time. For the same compound, the call in assay [2], in assay [3] and in assay [4] was inactive.
As for `O=C(O)c1cccc(C(=O)O)n1`, the Potency result in [1], in assay [7], in assay [8], in [5] and in [6] was “inactive” in each case. Moreover, the compound was called inactive in assay [2], in [3] and in assay [4].
Turning to `COC[C@H](c1ccc(C(F)(F)F)cc1)N1CCN(C2(C)CCN(C(=O)c3c(C)ncnc3C)CC2)C[C@H]1C`, the Potency result in assay [1], in assay [7], in assay [8], in assay [5] and in assay [6] was “inactive” each time. For the same compound, the call in [2], in [3] and in [4] was inactive.
Take `Cn1ccc2cc3c(cc21)CCN3C(=O)Nc1cccnc1`: the Potency in assay [9] is 3.79 µM (active); in assay [8], 1.64 µM (active). For the same compound, the viability change, negative = cytotoxic is -0.1% [at 19 µM] in assay [2] and -15.1% [at 19 µM] in [4]. Also, the activity change, negative = cytotoxicity in assay [3] is -15.3% [at 19 µM]. Further, in [7], the activity, negative = inhibition is 213% [at 19 µM].
Turning to `OCC(O)[C@@H](O)[C@H](O)[C@H](O)CO[C@H]1O[C@H](CO)[C@@H](O)[C@H](O)[C@H]1O` (some centres undefined), the Potency entry in assay [1] was “inactive”. In addition, the compound was classed as inactive in assay [2], in [3] and in [4].
In the case of `NC(CS)C(=O)O` (centres undefined), the Potency result in assay [1] is “inactive”. Besides, the call in assay [2], in assay [3] and in assay [4] was inactive.
Regarding `NCCN1CCNC1=O`, the Potency result in assay [1], in assay [7] and in assay [8] was “inactive” in each case. The compound was called inactive in [2], in [3] and in assay [4].
For the compound `O=C(O)CCNC(=O)c1ccc(N=Nc2ccc(O)c(C(=O)O)c2)cc1`, in [9], the Potency is 30.9 µM (active). Moreover, the compound was classed as inactive in assay [2], in assay [3] and in [4]. Further, the Potency result in assay [7] and in assay [8] was “inactive” in each case.
As to `COC(=O)c1ccc(C(=O)OC)c(C(=O)OC)c1`, the Potency entry in [1], in assay [7], in [8], in assay [5] and in assay [6] was “inactive” each time. Besides, the compound was classed as inactive in assay [2], in assay [3] and in assay [4].
